# Laboratory results published in PubChem BioAssay.
# Where “and” joins values, the source holds several entries; their conditions need not be identical. Equal values may be shown once. Calls of active or inactive are those of the source.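 How the source made its calls, unless noted: active means at least 20% inhibition of 6-phosphogluconate dehydrogenase activity; inactive means the rest.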
# How the values were obtained:
# [1] = target: 6-phosphogluconate dehydrogenase, decarboxylating (Homo sapiens) (UniProt P52209); assay: 6PGD enzyme inhibitors, primary screen, biochemical, human, recombinant enzyme, NADPH absorbance (AID 1159550); conditions: recombinant 6PGD, NADPH absorbance 341 nm; at 10 µM; stronger effect = higher value
# 6-phosphogluconate dehydrogenase, decarboxylating (Homo sapiens), sequence (P52209 whole entry, looked up): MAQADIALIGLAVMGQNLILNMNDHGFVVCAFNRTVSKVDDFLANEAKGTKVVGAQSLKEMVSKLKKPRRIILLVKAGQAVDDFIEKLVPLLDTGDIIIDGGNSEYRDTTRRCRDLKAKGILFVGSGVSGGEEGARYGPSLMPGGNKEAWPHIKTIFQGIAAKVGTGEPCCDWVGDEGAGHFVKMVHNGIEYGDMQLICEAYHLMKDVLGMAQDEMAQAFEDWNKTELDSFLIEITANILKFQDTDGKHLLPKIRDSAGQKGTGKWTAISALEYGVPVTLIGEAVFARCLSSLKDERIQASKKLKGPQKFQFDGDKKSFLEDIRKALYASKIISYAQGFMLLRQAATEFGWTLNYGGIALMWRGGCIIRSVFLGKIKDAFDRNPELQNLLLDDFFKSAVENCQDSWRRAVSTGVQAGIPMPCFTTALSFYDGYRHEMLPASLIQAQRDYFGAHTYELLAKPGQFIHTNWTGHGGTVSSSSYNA
# [2] = differential killing of epithelial or mesenchymal cells, primary screen, imaging, PC-3E GFP, TEM4-18 mCherry, co-culture (AID 1345086;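 active means compounds killing one labelled cell type while sparing the other, by normalised counts and ratio limits, not self-fluorescent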;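 on all read-outs here: cells exposed to compound for 72 h before imaging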;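 on red/green cell ratio (normalised): normalised mesenchymal count divided by normalised epithelial count so high means epithelial killing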); conditions: imaging cell counts, at 1 µM; for red/green cell ratio (normalised): actives lie on both sides
# [3] = polyglutamine-triggered caspase-3 activation inhibitors, cell-based (AID 1583); conditions: polyglutamine-induced caspase-3 activation, cell assay; stronger effect = higher value;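 tested at 10 µM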
# [4] = suppressors of polyQ aggregation in yeast, 75Q-TubU reporter (AID 1593); conditions: Yeast 75Q polyglutamine aggregation reporter
# [5] = hESC survival regulators, cell-based (AID 493140; call rule not given here;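 further: cells exposed to compounds for four days before counting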); conditions: human embryonic stem cell survival screen; stronger effect = higher value
# [6] = system: Aerobactin synthetase IucA (Klebsiella pneumoniae hvKP1); assay: Biochemical IucA enzyme inhibition primary screen of the Spectrum library (AID 1346200; call rule not given here;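 further: 100% = wells without compound and 0% = wells lacking enzyme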); conditions: malachite green pyrophosphate, A620, at 8 µM, stronger effect = lower value
# [7] = survival rescue of mitochondrial mutant cells in low glucose, primary screen, MELAS cybrids, Rieske KO mouse fibroblasts, CellTiter-Glo (AID 1508586;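 active means mean z-score across replicates of 1.96 or higher in either the MELAS or the Rieske mutant cell line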;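 further: z relative to plate mean and SD of compound and empty wells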)
# [8] = target: Mitogen-activated protein kinase 7 (Homo sapiens) (UniProt Q13164); assay: ERK5 transactivation activators in reporter cells, primary screen, cell-based, HTS (AID 1508626;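 active means luciferase signal above three times the same-plate solvent-only control wells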;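 further: luciferase driven by Gal4-ERK5 fusion binding five Gal4 sites before minimal TATA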); conditions: HeLa Gal4-ERK5 transactivation, 18 h, at 5 µM, stronger effect = higher value
# Mitogen-activated protein kinase 7 (Homo sapiens), sequence (Q13164 whole entry, looked up, the tested form may be a part): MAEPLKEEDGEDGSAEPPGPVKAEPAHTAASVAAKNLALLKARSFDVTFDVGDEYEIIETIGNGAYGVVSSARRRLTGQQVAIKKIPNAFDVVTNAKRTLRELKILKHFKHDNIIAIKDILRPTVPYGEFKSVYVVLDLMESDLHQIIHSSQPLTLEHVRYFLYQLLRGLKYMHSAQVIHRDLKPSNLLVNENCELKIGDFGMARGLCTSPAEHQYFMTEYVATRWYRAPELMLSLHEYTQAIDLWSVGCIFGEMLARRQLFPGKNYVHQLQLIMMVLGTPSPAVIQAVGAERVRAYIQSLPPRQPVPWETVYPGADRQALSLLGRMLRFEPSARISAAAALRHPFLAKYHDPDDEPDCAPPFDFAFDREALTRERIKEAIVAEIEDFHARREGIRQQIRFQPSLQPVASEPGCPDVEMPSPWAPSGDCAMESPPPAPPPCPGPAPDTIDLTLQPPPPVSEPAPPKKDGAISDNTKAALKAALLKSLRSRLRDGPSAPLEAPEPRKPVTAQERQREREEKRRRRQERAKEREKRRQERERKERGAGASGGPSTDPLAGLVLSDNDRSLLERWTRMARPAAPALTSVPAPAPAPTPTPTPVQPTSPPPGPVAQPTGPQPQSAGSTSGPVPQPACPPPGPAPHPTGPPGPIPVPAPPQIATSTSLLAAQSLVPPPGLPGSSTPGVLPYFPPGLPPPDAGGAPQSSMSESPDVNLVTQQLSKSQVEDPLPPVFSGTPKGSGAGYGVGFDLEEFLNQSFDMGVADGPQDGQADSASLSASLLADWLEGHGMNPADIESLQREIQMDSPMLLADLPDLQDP
# [9] = viability rescue of complex I mutant cybrids, primary screen, cell-based, galactose medium, ATP luminescence (AID 1645843;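 active means z-score of at least 1.8 in each of two replicates, scored against plate mean and spread of sample wells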;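 further: positive z means more ATP and so rescue of galactose-driven cybrid death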); conditions: complex I mutant cybrid cells, 72 h, stronger effect = higher value
# [10] = liver-stage malaria parasite growth inhibition, primary screen, cell-based, HepG2, luciferase luminescence, HepG2 viability (AID 624349; in the data active means parasite load remaining mostly below about 12%, no sharp cut-off; inactive means mostly above about 10%;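 further: 100% = mean of DMSO negative control wells on the same plate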); conditions: P. berghei liver stage in HepG2, luciferase luminescence, concentration not given here; parasite load remaining: stronger effect = lower value; viability: measured here: HepG2 viability without parasites
# [11] = sensitizers of A549 cells to miR-34 induction, primary screen, imaging, A549 dox-inducible miR-34, nuclei and caspase counts (AID 1347080;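 active means compounds whose cell count with miR-34 switched on is under 0.7 times the count with it off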); conditions: A549 miR-34 inducible, Hoechst nuclei count, 48 h
# [12] = target: NAD(+) hydrolase SARM1 (Homo sapiens) (UniProt Q6SZW1); assay: SARM1 TIR NADase inhibitors, cell lysate, NAD-Glo luminescence (AID 1508614;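 active means compound whose remaining NAD level is above about 45 nM, limit read from the data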); conditions: SAM-TIR HEK293T lysate NADase, at 1 µM, stronger effect = higher value
# NAD(+) hydrolase SARM1 (Homo sapiens), sequence (Q6SZW1 whole entry, looked up): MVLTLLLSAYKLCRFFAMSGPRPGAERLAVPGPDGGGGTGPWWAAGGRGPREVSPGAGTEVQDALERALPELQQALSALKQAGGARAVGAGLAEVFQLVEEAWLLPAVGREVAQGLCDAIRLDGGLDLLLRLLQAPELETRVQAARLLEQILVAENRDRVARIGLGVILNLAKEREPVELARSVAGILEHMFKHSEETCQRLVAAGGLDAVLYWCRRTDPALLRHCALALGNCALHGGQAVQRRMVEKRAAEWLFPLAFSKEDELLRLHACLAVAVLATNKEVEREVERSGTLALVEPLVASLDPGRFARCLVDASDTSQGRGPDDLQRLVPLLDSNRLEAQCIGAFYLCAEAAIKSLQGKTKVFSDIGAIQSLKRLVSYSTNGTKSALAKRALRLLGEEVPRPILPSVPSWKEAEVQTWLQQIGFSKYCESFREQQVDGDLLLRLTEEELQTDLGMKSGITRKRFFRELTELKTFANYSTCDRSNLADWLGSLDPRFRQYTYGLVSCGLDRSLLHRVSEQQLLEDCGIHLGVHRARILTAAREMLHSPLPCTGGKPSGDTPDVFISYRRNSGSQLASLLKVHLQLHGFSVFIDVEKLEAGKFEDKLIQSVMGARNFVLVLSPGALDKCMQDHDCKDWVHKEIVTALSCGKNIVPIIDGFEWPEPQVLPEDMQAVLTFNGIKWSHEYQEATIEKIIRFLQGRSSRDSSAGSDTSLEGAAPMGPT
# [13] = measured here: epithelial PC-3E GFP cell survival
# [14] = measured here: mesenchymal TEM4-18 mCherry cell survival
# [15] = MELAS cybrid survival, CellTiter-Glo 48 h, stronger effect = higher value
# [16] = Rieske KO mouse fibroblast survival, CellTiter-Glo 72 h
# [17] = measured here: relative caspase fold change +Dox/-Dox
# [18] = measured here: total cells with miR-34 induction, stronger effect = lower value
# [19] = measured here: total cells without miR-34 induction
# [20] = stronger effect = lower value, cell number ratio, induced over uninduced
smiles,measurement,setting,value
CC(C)N(C(=O)CCl)c1ccccc1,inhibition,[1],-9.5% (inactive)
O=C(O)COc1ccc(Cl)cc1Cl,inhibition,[1],-20.1% (inactive)
same,red/green cell ratio (normalised),[2],1.22 (inactive)
same,normalised cell number,[2]; [13],0.89
same,normalised cell number,[2]; [14],1.08
O=S1OCC2C(CO1)C1(Cl)C(Cl)=C(Cl)C2(Cl)C1(Cl)Cl (configuration not stated),inhibition,[1],5.97% (inactive)
CC[C@@]1(O)C(=O)OCc2c1cc1n(c2=O)Cc2cc3ccccc3nc2-1,inhibition,[3],-22.8%
same,score,[4],1.92
same,survival,[5],0.833 (inactive)
same,inhibition,[1],3.3% (inactive)
same,red/green cell ratio (normalised),[2],1.07 (inactive)
same,normalised cell number,[2]; [13],0.28
same,normalised cell number,[2]; [14],0.3
same,activity remaining,[6],107% (inactive)
same,z-score,[7]; [15],-0.725 (inactive) and -0.263 (inactive) and -1.18 (inactive)
same,z-score,[7]; [16],0.467 and -0.232 and -0.237
same,luciferase signal,[8],28 AU (inactive)
same,z-score,[9],-0.96 (inactive) and -0.91 (inactive) and -2.17 (inactive)
C[C@]12CC[C@H](O)C[C@H]1CC[C@@H]1[C@@H]2[C@H](O)C[C@]2(C)[C@@H](C3=CC(=O)OC3)CC[C@]12O,inhibition,[1],11.1% (inactive)
CN1C2C[C@H](OC(=O)[C@H](CO)c3ccccc3)CC1[C@@H](O)C2 (some centres not stated),inhibition,[1],-3.17% (inactive)
C=C1C([C@]2(C)C(CC(=O)OC)[C@@](C)(COC(C)=O)OC(=O)C[C@@H]2OC(C)=O)[C@@H](OC=O)[C@H](OC(=O)C(OC(C)=O)C(C)CC)[C@@]2(C)[C@H](c3ccoc3)CC(=O)C12O (some centres not stated),inhibition,[1],-6.98% (inactive)
CC(=O)O[C@H]1CC[C@@]2(C)[C@@H](CC[C@@H]3[C@@H]2CC[C@]2(C)C(=O)CC[C@@H]32)C1,inhibition,[1],0.969% (inactive)
c1ccc2c3c([nH]c2c1)CNCC3,parasite load remaining,[10],59.9% (inactive)
same,viability,[10],85.2%
same,inhibition,[1],-0.853% (inactive)
same,fold change,[11]; stronger effect = lower value,0.984 (inactive)
same,fold change,[11]; [17],1.28
same,cell count,[11]; [18],7470
same,cell count,[11]; [19],7600
same,z-score,[9],-0.425 (inactive)
COP(=O)(OC)OC(C)C(C)=O (configuration not stated),inhibition,[1],13.2% (inactive)
COc1cc2c(cc1OC)[C@@]13CCN4CC5=CCO[C@H]6CC(=O)N2[C@H]1[C@H]6[C@H]5C[C@H]43,parasite load remaining,[10],80.5% (inactive)
same,viability,[10],63.8%
same,inhibition,[1],7.74% (inactive)
same,remaining NAD,[12],10 nM (inactive)
same,luciferase signal,[8],76 AU (inactive)
NC(=O)CS(=O)C(c1ccccc1)c1ccccc1 (configuration not stated),parasite load remaining,[10],153% (inactive) and 44.2% (inactive) and 93% (inactive)
same,viability,[10],83% and 104% and 71.7%
same,inhibition,[1],-7.07% (inactive)
same,red/green cell ratio (normalised),[2],1.19 (inactive)
same,normalised cell number,[2]; [13],1.04
same,normalised cell number,[2]; [14],1.24
same,activity remaining,[6],120% (inactive)
same,fold change,[11]; stronger effect = lower value,0.912 (inactive) and 0.928 (inactive) and 0.913 (inactive)
same,fold change,[11]; [17],0.934 and 0.471 and 9.69
same,cell count,[11]; [18],8970 and 9060 and 12100
same,cell count,[11]; [19],9830 and 9770 and 13200
same,z-score,[7]; [15],0.264 (inactive)
same,z-score,[7]; [16],0.0685
same,remaining NAD,[12],10 nM (inactive)
same,luciferase signal,[8],40 AU (inactive)
same,z-score,[9],0.66 (inactive)
O=c1ccc2cc(O[C@@H]3O[C@H](CO)[C@@H](O)[C@H](O)[C@H]3O)c(O)cc2o1,inhibition,[3],-24.4%
same,score,[4],1.12
same,parasite load remaining,[10],71.6% (inactive)
same,viability,[10],71.7%
same,inhibition,[1],-2.58% (inactive)
same,red/green cell ratio (normalised),[2],1.25 (inactive)
same,red/green cell ratio (normalised),"[2]; counts scaled to control wells, 1 = unselective",0.97 (inactive)
same,normalised cell number,[2]; [13],0.87 and 1.04
same,normalised cell number,[2]; [14],1.09 and 1
same,activity remaining,[6],95.9% (inactive)
same,luciferase signal,[8],92 AU (inactive)
C=CCN1CC[C@]23c4c5ccc(O)c4O[C@H]2C(=O)CC[C@@]3(O)[C@H]1C5,survival,[5],31.3 (inactive)
same,inhibition,[1],-2.77% (inactive)
same,z-score,[7]; [15],0.056 (inactive) and 0.0574 (inactive)
same,z-score,[7]; [16],-0.112 and -0.417
same,remaining NAD,[12],10 nM (inactive)
same,luciferase signal,[8],32 AU (inactive)
same,z-score,[9],0.98 (inactive) and -0.48 (inactive) and 0.575 (inactive)
Cc1nccc2c1[nH]c1ccccc12,survival,[5],12.2 (inactive)
same,parasite load remaining,[10],94.4% (inactive) and 63.5% (inactive)
same,viability,[10],116% and 79%
same,inhibition,[1],-8.63% (inactive)
same,red/green cell ratio (normalised),[2],0.96 (inactive)
same,normalised cell number,[2]; [13],0.91
same,normalised cell number,[2]; [14],0.87
same,activity remaining,[6],102% (inactive)
same,fold change,[11]; stronger effect = lower value,0.91 (inactive) and 0.859 (inactive)
same,fold change,[11]; [20],0.856 (inactive)
same,fold change,[11]; [17],1.74 and 1.56 and 1.32
same,cell count,[11]; [18],8890 and 7490 and 7920
same,cell count,[11]; [19],9780 and 8760 and 9220
same,luciferase signal,[8],132 AU (inactive)
same,z-score,[9],-0.38 (inactive) and -0.595 (inactive)
CC[C@H]1CN2CC[C@H]1C[C@@H]2[C@@H](O)c1ccnc2ccc(OC)cc12,inhibition,[1],5.31% (inactive)
same,remaining NAD,[12],10 nM (inactive)
same,luciferase signal,[8],16 AU (inactive)
C#CCOS(=O)OC1CCCCC1Oc1ccc(C(C)(C)C)cc1 (configuration not stated),inhibition,[1],-21.1% (inactive)
O=c1c2ccccc2[se]n1-c1ccccc1,inhibition,[3],12.1%
same,score,[4],0.32
same,survival,[5],0.417 (inactive)
same,parasite load remaining,[10],54.1% (inactive) and 46.2% (inactive)
same,viability,[10],93.6% and 69.7%
same,inhibition,[1],51.1% (active)
same,red/green cell ratio (normalised),[2],0.87 (inactive)
same,normalised cell number,[2]; [13],1.06
same,normalised cell number,[2]; [14],0.92
same,activity remaining,[6],-2.27% (active)
same,z-score,[7]; [15],-1.8
same,z-score,[7]; [16],2.16
same,remaining NAD,[12],10 nM (inactive)
same,z-score,[9],-1.44 (inactive)
COc1ccc2[nH]cc(CCN)c2c1,parasite load remaining,[10],58.9% (inactive)
same,viability,[10],68.9%
same,inhibition,[1],0.367% (inactive)
same,red/green cell ratio (normalised),[2],0.84 (inactive)
same,normalised cell number,[2]; [13],1.18
same,normalised cell number,[2]; [14],0.99
same,activity remaining,[6],83.6% (inactive)
same,fold change,[11]; stronger effect = lower value,1.03 (inactive) and 0.901 (inactive)
same,fold change,[11]; [17],1.64 and 1.2
same,cell count,[11]; [18],10600 and 8900
same,cell count,[11]; [19],10300 and 9880
same,z-score,[9],0.225 (inactive) and 0.515 (inactive)
CN[C@@H](Cc1c[nH]c2ccccc12)C(=O)O,inhibition,[1],8.96% (inactive)
CCCCCCCCCc1ccc(O)cc1,inhibition,[1],10.5% (inactive)
same,red/green cell ratio (normalised),[2],0.85 (inactive)
same,normalised cell number,[2]; [13],1.34
same,normalised cell number,[2]; [14],1.14
CC1=NCCc2c1[nH]c1cc(O)ccc21,inhibition,[3],-45.7%
same,score,[4],0.81
same,survival,[5],17.3 (inactive)
same,parasite load remaining,[10],47.1% (inactive) and 63.7% (inactive) and 58.9% (inactive)
same,viability,[10],102% and 67.4% and 76.2%
same,inhibition,[1],-14.9% (inactive)
same,red/green cell ratio (normalised),[2],0.98 (inactive)
same,normalised cell number,[2]; [13],1.01
same,normalised cell number,[2]; [14],0.99
same,activity remaining,[6],98.9% (inactive)
same,fold change,[11]; [20],0.845 (inactive)
same,fold change,[11]; [17],1.99
same,cell count,[11]; [18],8870
same,cell count,[11]; [19],10500
same,luciferase signal,[8],64 AU (inactive)
C[C@H](N)[C@H](O)c1ccc(O)c(O)c1,inhibition,[3],6.31%
same,score,[4],1.43
same,parasite load remaining,[10],61.3% (inactive) and 64.5% (inactive) and 57.8% (inactive)
same,viability,[10],93.6% and 73.6% and 105%
same,inhibition,[1],-1.74% (inactive)
same,red/green cell ratio (normalised),[2],1.17 (inactive)
same,normalised cell number,[2]; [13],1.01
same,normalised cell number,[2]; [14],1.18
same,activity remaining,[6],102% (inactive)
same,fold change,[11]; stronger effect = lower value,0.912 (inactive) and 0.869 (inactive)
same,fold change,[11]; [17],1.02 and 0.57
same,cell count,[11]; [18],9300 and 11200
same,cell count,[11]; [19],10200 and 12900
same,z-score,[7]; [15],-0.729 (inactive)
same,z-score,[7]; [16],-1.14
same,remaining NAD,[12],10 nM (inactive)
same,luciferase signal,[8],16 AU (inactive)
